# hcDAF-12 act – H. contortus DAF-12 nuclear receptor activators, primary screen, cell-based, luminescence, HEK293, lit1-tk-luc reporter | HEK293 hcDAF-12 lit1-tk-luc reporter; 0% DMSO, 100% Δ7-dafachronic acid | activation, % at 6.8 µM | AID 652067, 2013 | 370,000 tested, 1.4% active;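 active = activation above the mean of all tested compounds plus 3 SD, cut at about 5.5% in these data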;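 note: 100% = response to 3 µM Δ7-dafachronic acid high control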
# DAX1 inh-1 – DAX1 (NR0B1) inhibitors, primary screen, cell-based, HEK293, Gal4-DAX1, luciferase luminescence; Nuclear receptor subfamily 0 group B member 1 (Homo sapiens), P51843; HEK293 Gal4-DAX1 luciferase reporter; inhibition, % at 6.75 µM; 340,000 tested, 0.99% active;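 active = inhibition above the mean over all tested compounds plus 3 SD, cut at about 4.2% in these data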;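 note: 0% = DAX1-transfected cells with DMSO and 100% = empty-vector control cells with DMSO; inhibition shows as a rise in luminescence from relieved DAX1 repression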
# Target sequence (P51843 207-470 limits assumed): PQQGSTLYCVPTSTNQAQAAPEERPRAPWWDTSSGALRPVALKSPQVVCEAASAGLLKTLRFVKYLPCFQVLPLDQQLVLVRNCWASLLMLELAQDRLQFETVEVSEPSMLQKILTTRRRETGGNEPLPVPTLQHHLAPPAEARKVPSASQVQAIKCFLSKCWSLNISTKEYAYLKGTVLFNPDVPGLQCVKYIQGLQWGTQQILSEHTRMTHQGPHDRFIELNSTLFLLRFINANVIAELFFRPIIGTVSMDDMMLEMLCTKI
# hgDAF12 agonist – H. glycines DAF-12 receptor agonists, primary screen, cell-based, luminescence, HEK293, GAL4 fusion, UAS-luciferase; Nuclear hormone receptor DAF-12 (Heterodera glycines), GAL4 fusion; HEK293 GAL4-hgDAF12 UAS-luciferase reporter, agonist luminescence; normalized to butyrate control; activation, % at 6.8 µM; 370,000 tested, 1.8% active; AID 687014, 2013;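 active = activation above a cutoff set at the mean of all screened compounds plus 3 SD, cut at about 10% in these data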;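 note: 0% = DMSO wells and 100% = sodium butyrate wells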
# DAX1 inh-2 – DAX1 (NR0B1) inhibitors on StAR promoter, primary screen, cell-based, luminescence, SF-1 (NR5A1), full-length DAX-1. HEK293T StAR-luciferase reporter, SF-1/DAX-1 repression relief. AID 652010, 2013. 370,000 tested, 1.1% active. inhibition, % at 6.8 µM;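 active = inhibition above the mean over all tested compounds plus 3 SD, cut at about 3.6% in these data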;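 note: 0% = DAX-1 cells with DMSO and 100% = cells lacking DAX-1 with DMSO; higher inhibition means more luminescence from relief of DAX-1 repression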
# ssDAF12 agonist – S. stercoralis DAF-12 nuclear receptor activators, primary screen, cell-based, luminescence, HEK293, GRIP1 co-expression, lit1-tk-luc; Nuclear hormone receptor DAF-12 (Strongyloides stercoralis); HEK293 ssDAF-12/GRIP1 lit1-tk-luc reporter; % of 3 µM dafachronic acid response; activation, % at 6.8 µM; 370,000 tested, 1% active; AID 652126, 2013;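 active = activation above the mean over all tested compounds plus 3 SD, cut at about 0.9% in these data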;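 note: 0% = DMSO-only wells and 100% = 3 µM delta7-dafachronic acid wells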
# An asterisk follows results filed as active; nt = no result shown. Hits are enriched below; roughly 4.1% of the tested compounds scored in any of these assays.
SMILES,hcDAF-12 act,DAX1 inh-1,hgDAF12 agonist,DAX1 inh-2,ssDAF12 agonist
COc1ccc(N=C2SCC(c3ccccc3)=NN2C)cc1,-1.4,4.3*,-2.0,0.8,-1.3
O=C(COC(=O)c1ccc(Cl)c([N+](=O)[O-])c1)Nc1ccccc1OC(F)F,2.1,4.7*,0.8,0.1,-1.0
Cc1cc(C)c2c(N)c(C(=O)c3ccccc3)sc2n1,-2.1,nt,1.7,-0.6,-1.7
CCC(CO)NCc1ccccc1OC(C)C (centres undefined),-0.4,5.0*,-1.2,-0.5,-1.4
COC(=O)c1ccc(/C=C/c2ccc3cccc(OC(C)=O)c3n2)cc1,1.6,0.6,12.2*,3.1,0.2
O=c1[nH]c2ccccc2nc1/C=C/c1ccc(Cl)cc1,-0.5,1.3,2.2,0.7,-0.7
CC(C)(C)NS(=O)(=O)c1ccc(NC(=O)Cc2ccccc2[N+](=O)[O-])cc1,0.9,0.2,-1.7,-0.7,-1.1
COc1ccccc1CNC(=O)c1ccc(S(=O)(=O)N(C)c2ccccc2)cc1,-0.2,-1.6,-5.6,-3.0,-1.4
Cc1ccc2c(c1)c(-c1csc(N)n1)c(C)n2C,2.9,0.1,1.8,0.4,1.6*
CN(C)C1=NCCN1CCCC1CCCC1,-1.0,2.3,0.3,0.2,-1.0
Cc1cc(-c2onc3ccc(Cl)cc23)ccc1O,6.2*,-0.2,6.9,-0.2,0.1
CC1CCN(CCCNC(=O)c2cc3c(=O)n(C)c4ccccc4c3n2C)CC1,2.6,6.0*,2.3,4.7*,-1.0
Cc1cccc(OCC(=O)Nc2ccc3c(c2)nc(CCN2CCN(C)CC2)n3C)c1,-1.0,4.9*,0.0,0.3,-1.1
CCN(Cc1cc(=O)[nH]c2ccccc12)C(=O)c1ccc(C)cc1,2.0,1.4,0.8,1.1,1.8*
Nc1nc(SCc2ccccc2)cc(SCc2ccccc2)n1,2.0,0.5,11.8*,3.1,-0.2
COc1cc(C=C2C(=O)c3ccccc3C2=O)cc(OC)c1OC,2.5,2.6,2.0,0.1,-0.2
Cc1cc2nc(-c3cccnc3SCC(=O)NC(C)C)[nH]c2cc1C,4.4,0.8,9.6,4.1*,-0.3
Cc1cc(C)c(C)c(S(=O)(=O)N2CCN(C)CC2)c1C,-1.5,8.9*,2.8,-0.3,-0.2
Cc1cc(C)cc(NC(=O)N2CCc3ccccc3C2)c1,1.3,0.8,4.7,2.3,-0.2
O=C(Nc1ccccc1C(=O)NCC1CC1)c1cccs1,-2.1,nt,-3.5,-1.0,-0.4
COc1ccc(CN=Cc2[nH]c3ccc(Br)c(Cl)c3c2O)cc1,1.1,-1.0,3.2,-0.9,0.1
O=C(O)c1ccc2c(c1)OCCCO2,0.0,1.8,2.4,0.1,-1.1
COc1ccc(C2C(C(=O)NCc3ccccn3)c3ccccc3C(=O)N2C)cc1OC (centres undefined),-1.2,1.0,-1.4,-0.1,-0.8
Cc1cc(C)cc(N(CC(=O)NC2CCC(C)CC2)S(=O)(=O)c2ccc(C(C)(C)C)cc2)c1 (centres undefined),0.9,nt,7.8,1.5,0.0
COc1ccc(-c2noc(-c3ccccc3Cl)n2)cc1OC,2.0,5.1*,7.4,2.7,-0.8
SMILES,hcDAF-12 act,DAX1 inh-1,hgDAF12 agonist,DAX1 inh-2,ssDAF12 agonist
O=C(C1CCCO1)N1CCN(C2=Nc3ccccc3Sc3ccccc32)CC1 (centres undefined),0.1,nt,-1.5,0.0,-0.8
O=C(CNS(=O)(=O)c1cccc(Cl)c1)Nc1ccc(-c2nc3ccccc3s2)cc1,2.8,1.7,11.1*,2.5,0.0
Cc1nc(NC(=O)CSc2nnc(C3CC3)n2C)sc1C(=O)N(C)C,1.7,0.6,0.9,1.6,-0.9
Cc1ccc(-n2c(C)cc(/C=C3\SC(=O)NC3=O)c2C)cc1,3.2,2.3,5.5,1.0,0.3
Cc1ccc(NC(=O)CN(C)C(=O)c2cccc(-n3cccc3)c2)cc1,-0.3,0.1,-1.2,0.9,-1.1
COc1ccc(-c2cc(-c3ccc(OC)cc3)nc(-c3ccc4c(c3)NC(=O)CO4)c2)cc1,0.9,1.8,2.3,-0.1,-0.4
O=C1C(=Cc2cccc(F)c2)Cc2ccccc21,-1.2,nt,13.1*,-0.3,-1.4
CCOC(=O)c1sc(NC(=O)c2ccc(=O)[nH]c2)nc1C,0.5,6.1*,-0.1,0.0,-0.4
COC(=O)[C@]12C[C@H](CC(=O)NCc3cccc4ccccc34)C(=O)N(Cc3ccccc3)C1=C[C@H](C(C)C)O[C@@H]2C1CC1,-0.4,nt,0.2,0.3,-1.4
Cc1c(CBr)[n+](=O)c2c(n1[O-])C(Br)CCC2Br (centres undefined),2.5,1.2,-0.7,-0.6,1.4*
Cc1nc2ccccn2c1/C(O)=C1\C(=O)C(=O)N(CCN(C)C)C1c1ccco1 (centres undefined),1.5,5.2*,1.7,-0.1,-1.1
COc1ccccc1C(=O)Nc1cccc(NC(C)=O)c1,-1.1,-0.6,-1.8,0.2,-1.6
Cc1ccc(N(Cc2cc(=O)[nH]c3ccccc23)C(=O)C(C)C)cc1,1.4,4.0,7.7,0.6,-0.5
c1ccc(-c2nc(-c3cccs3)[nH]c2-c2ccccc2)cc1,-1.1,0.4,-1.8,-1.3,-1.4
CCN(Cc1ccccc1)S(=O)(=O)c1cc(C(=O)NC2CCCCCC2)ccc1OC,0.3,-1.5,-4.1,-0.7,-2.0
CCn1c(=O)c(C(=O)NNS(=O)(=O)c2ccc(Br)cc2)c(O)c2ccccc21,1.4,8.6*,3.0,0.6,-0.1
C=CCN(CC#Cc1cccnc1)Cc1ccc(OC)cc1OC,-2.8,nt,-3.4,-0.9,-1.5
CCN(CC)C(=O)c1cc(-c2ccc(Br)cc2)on1,0.9,2.2,10.8*,2.2,0.9*
CN(/C=C/C(=C\C=[N+](C)c1ccccc1)OCCCS(=O)(=O)[O-])c1ccccc1,5.6*,0.3,-3.1,-0.3,0.8
Nn1c(SCC(=O)NC2CCCCC2)nnc1-c1cc(-c2ccc(F)cc2)n[nH]1,-1.1,nt,6.9,-0.3,-0.6
O=C(c1ccco1)N1CCN(C2CN(C3CCCCC3)S(=O)(=O)C2)CC1 (centres undefined),-0.4,nt,-0.5,3.9*,-0.9
COc1ccc(Nc2ncnc3ccccc23)cc1,0.7,0.8,8.6,1.4,-1.0
CCOc1ccccc1N(CC(=O)Nc1ccccc1F)S(=O)(=O)c1ccccc1,4.3,1.0,10.5*,0.7,0.4
S=C(NN=Cc1ccccn1)N(Cc1ccccn1)Cc1ccccn1,2.7,-4.0,4.6,0.8,1.0*
COc1cccc2sc3cc(C#Cc4ccccn4)ccc3c(=O)c12,-1.8,-1.4,-2.8,0.3,-1.2

# Screens as filed in PubChem.
